According to PubChem BioAssay (EPA / NIEHS):
Activity calls are given as the source filed them. The calls were made as follows: active = hit-call score of the fitted dose curve at least 0.9, where 1 is the maximum; inactive = score below 0.9.

Assay: ATG_NFI_CIS: Attagene CIS-FACTORIAL HepG2 Assay for human Nuclear Factor I (NFI) (AID 2282989)
Conditions: HepG2 cis-regulatory reporter, NFI response element transcription; actives raise or lower the signal
Procedure, shortened: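 Cells: human liver HepG2, transiently transfected with promoter-regulated reporter transcription units. Exposure 24 h. Detection: fluorescent RT-PCR products separated by capillary electrophoresis, normalised to DMSO negative control.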

outcome, inactive:
CC[C@H]1OC(=O)[C@H](C)[C@@H](O[C@H]2C[C@@](C)(OC)[C@@H](O)[C@H](C)O2)[C@H](C)[C@@H](O[C@@H]2O[C@H](C)C[C@H](N(C)C)[C@H]2O)[C@](C)(O)C[C@@H](C)C(=NOCOCCOC)[C@H](C)[C@@H](O)[C@]1(C)O, CCCCCCCCCCCCCCCC(=O)OCC, CC(C)(C)c1ccc(N)cc1, CC1=CC[C@H]2C[C@@H]1C2(C)C, CCCCCCCC/C=C\CCCCCCCC(=O)OCCO, COC(=O)c1cc(Cl)ccc1[N+](=O)[O-], C=C(C)[C@H]1CC=C(C)CC1, CC=CC(F)(F)C(F)(F)C(F)(F)F, CCCOC(=O)CCCCC(=O)OCCC, CCOc1nc(F)cc2nc(S(=O)(=O)Nc3c(Cl)cccc3C(=O)OC)nn12, CC(C)=CCC[C@H](C)CCO, CCCCCCCCC(=O)OCC, NC(=O)C1CO1 (stereo not drawn), C[Si](C)(CCCN)O[Si](C)(C)CCCN, C=C1[C@H]2CC[C@@H]3[C@H]2C(C)(C)CCC[C@]13C, O=C(O)CC(C(=O)O)C(CC(=O)O)C(=O)O (stereo not drawn), CC(C)C(=O)C(C)C, CC(=O)OCCC1CCCCC1, COC(F)(F)C(F)(C(F)(F)F)C(F)(F)F, O=C(/C=C/C=C/c1ccc2c(c1)OCO2)N1CCCCC1, C=CC(C)(C)C, C=C(C)[C@@H]1CCC2=CCC[C@@H](C)[C@]2(C)C1, C=CC(C)(CCC=C(C)C)OC(=O)C(C)C (stereo not drawn), COC(=O)c1sccc1S(N)(=O)=O, Cc1cccc(C(=O)O)c1, CCOC(F)(F)C(F)(F)C(F)(F)C(F)(F)F, O=[N+]([O-])c1ccc(CO)cc1, c1c[nH]cn1, O=S(=O)(O)c1ccccc1C=Cc1ccc(-c2ccc(C=Cc3ccccc3S(=O)(=O)O)cc2)cc1, CC=CC(=O)N(CC)c1ccccc1C, CCC(C)OC(=O)c1ccc(O)cc1 (stereo not drawn), CC1(C)S[C@@H]2[C@H](NC(=O)COc3ccccc3)C(=O)N2[C@H]1C(=O)O, CCO[Si](C)(OCC)OCC, CCCCCCCCCCc1ccccc1, Clc1nc2ccccc2s1, CCN(Cc1cccc(S(=O)(=O)O)c1)c1ccc(C(=C2C=CC(=[N+](CC)Cc3cccc(S(=O)(=O)[O-])c3)C=C2)c2ccccc2)cc1, O=CC1CC1, Cc1ccccc1C, Nc1cccc(C(F)(F)F)c1, Cc1cc(C)c(C)c(C)c1

Assay: ATG_NF_kB_CIS: Attagene CIS-FACTORIAL HepG2 Assay for human Nuclear Factor Kappa B (NF-kB) (AID 2282991)
Conditions: HepG2 Attagene cis-factorial NF-kB reporter mRNA; actives raise or lower the signal
Procedure, shortened: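 Multiplexed cis-reporter assay in transiently transfected HepG2. 24 h treatment; RNA isolated, RT-PCR, labelled fragments resolved by CE. DMSO baseline.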

outcome, inactive:
CC[C@H]1OC(=O)[C@H](C)[C@@H](O[C@H]2C[C@@](C)(OC)[C@@H](O)[C@H](C)O2)[C@H](C)[C@@H](O[C@@H]2O[C@H](C)C[C@H](N(C)C)[C@H]2O)[C@](C)(O)C[C@@H](C)C(=NOCOCCOC)[C@H](C)[C@@H](O)[C@]1(C)O, CCCCCCCCCCCCCCCC(=O)OCC, CC1=CC[C@H]2C[C@@H]1C2(C)C, COC(=O)c1cc(Cl)ccc1[N+](=O)[O-], CC=CC(F)(F)C(F)(F)C(F)(F)F, CCCOC(=O)CCCCC(=O)OCCC, CCOc1nc(F)cc2nc(S(=O)(=O)Nc3c(Cl)cccc3C(=O)OC)nn12, CC(C)=CCC[C@H](C)CCO, CCCCCCCCC(=O)OCC, NC(=O)C1CO1 (stereo not drawn), C[Si](C)(CCCN)O[Si](C)(C)CCCN, O=C(O)CC(C(=O)O)C(CC(=O)O)C(=O)O (stereo not drawn), CC(C)C(=O)C(C)C, CC(=O)OCCC1CCCCC1, COC(F)(F)C(F)(C(F)(F)F)C(F)(F)F, O=C(/C=C/C=C/c1ccc2c(c1)OCO2)N1CCCCC1, C=C(C)[C@@H]1CCC2=CCC[C@@H](C)[C@]2(C)C1, C=CC(C)(CCC=C(C)C)OC(=O)C(C)C (stereo not drawn), COC(=O)c1sccc1S(N)(=O)=O, Cc1cccc(C(=O)O)c1, CCOC(F)(F)C(F)(F)C(F)(F)C(F)(F)F, O=[N+]([O-])c1ccc(CO)cc1, c1c[nH]cn1, O=S(=O)(O)c1ccccc1C=Cc1ccc(-c2ccc(C=Cc3ccccc3S(=O)(=O)O)cc2)cc1, CCC(C)OC(=O)c1ccc(O)cc1 (stereo not drawn), CC1(C)S[C@@H]2[C@H](NC(=O)COc3ccccc3)C(=O)N2[C@H]1C(=O)O, CCO[Si](C)(OCC)OCC, CCCCCCCCCCc1ccccc1, Clc1nc2ccccc2s1, CCN(Cc1cccc(S(=O)(=O)O)c1)c1ccc(C(=C2C=CC(=[N+](CC)Cc3cccc(S(=O)(=O)[O-])c3)C=C2)c2ccccc2)cc1, O=CC1CC1, Cc1ccccc1C

AC50, active:
CCCCCCCC/C=C\CCCCCCCC(=O)OCCO 68.1 µM
